Screening results: PubChem, National Center for Advancing Translational Sciences (NCATS)
Hits are enriched below; roughly 7.8% of the tested compounds scored in any of these assays.
Lassa entry inh: blocks Lassa virus binding to or entry into cells; Lassa virus pseudotype entry inhibition, cell reporter; Potency, µM (series often up to 37.9 µM), inactives show at the highest dose activity change, negative = inhibition, hits mostly inhibitors; 300,000 compounds, 1.2% hits; AID 540256; calls by dose curve; tested in HEK293 cells; also: potency is read from the fitted curve at half-maximal effect; nearly all actives have a fitted effect of over 50% in size
Vaccinia Venus: vaccinia inhibition (Venus reporter). Vaccinia virus Venus reporter expression, fluorescence. 330,000 compounds, 0.46% hits. Potency, µM (doses to about 36.5 µM), inactives show top-dose activity change, negative = inhibition, hits mostly inhibitors; calls by dose curve; tested in A549 cells; also: potency is read from the fitted curve at half-maximal effect; nearly all actives have a fitted effect of over 30% in size
VACV mCherry inh: inhibitors of vaccinia virus infection (mCherry reporter signal) | Vaccinia virus mCherry reporter infection, fluorescence | Potency, µM (series often up to 36.5 µM), inactives show at the top dose activity change, negative = inhibition, most hits filed as inhibitors | 310,000 compounds, 0.63% hits; calls by dose curve; tested in A549 cells; also: potency is read from the fitted curve at half-maximal effect; nearly all actives have a fitted effect of over 35% in size
MARV entry inh: inhibitors of Marburg virus binding or cell entry; AID 540276; 300,000 compounds, 1.8% hits; Potency, µM (highest dose often 37.8 µM), without a hit: at the top dose activity change, negative = inhibition, hits mostly inhibitors; Marburg virus pseudotyped entry inhibition, cell reporter; calls by dose curve; tested in HEK293 cells; also: potency is read from the fitted curve at half-maximal effect
HCV inh: blocks hepatitis C virus | Huh7.5.1 HCVcc-Cre infection, luciferase reporter, 44 h | Potency, µM (top dose mostly 41.8 µM), without a hit: top-dose activity change, negative = inhibition, actives largely listed as inhibitors | 340,000 compounds, 3.4% hits | AID 651820; active = well fitted inhibition curve with a large enough effect; inconclusive = small, poorly fitted or top-dose-only effect, or another doubt; inactive = no such curve, though single readings can be large or run the other way; also: potency is read from the fitted curve at half-maximal effect
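Compounds are dispensed onto cells plated 4 h earlier at 1,000 per well, with HCVcc-Cre virus (about 0.5 moi) added next. Following 44 h of culture, luminescent signal is measured for 15 sec after 15 min with substrate at room temperature.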
HCMV inh: human cytomegalovirus inhibition. HFF cells, HCMV-luciferase reporter, 72 h; stronger effect = lower value. activity change, negative = inhibition, % at 57.5 µM. 410,000 compounds, 4.5% hits. AID 1259415; in the data active = activity change below about -60%; inconclusive = no clear call, values can overlap the other calls; inactive = above about -39%
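Screen run at 2 compound doses on HFFs infected with reporter HCMV, MOI 1 PFU/cell. Luciferase activity from cell lysates at 72 h post infection gave inhibition relative to buffer-only and Salinomycin wells.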
* hit, by the source's call; i = inactive; ? = inconclusive; · = no result shown; ! = not confirmed by another sample; [ ] = remark or other dose. % is scaled to controls: 0 for no effect and ±100 for the full control effect.

SMILES | Lassa entry inh | Vaccinia Venus | VACV mCherry inh | MARV entry inh | HCV inh | HCMV inh
Cc1ccc(-c2c(C(=O)Nc3ccc(F)c(F)c3)oc(=O)c3ccccc23)cc1 | ? | -7% | 2% | 1%[46.1 µM] | · | 4
COc1cccc(-n2c(-c3ccco3)nc3c(cnn3-c3ccc(Cl)cc3)c2=O)c1 | ? | -16% | -24% | -28%[46.1 µM] | · | -67*
CC(C)N1C(=O)CC[C@@H](S(=O)(=O)c2ccccc2)[C@@H]1/C=C/c1ccccc1 | · | · | · | · | · | 23
CCOC(=O)c1ccc(NC(=O)C(C)N(c2ccc(OCC)cc2)S(C)(=O)=O)cc1 (configuration not stated) | 8%[46.1 µM] | -8% | -6% | -7%[46.1 µM] | · | ?
Cc1cc(C)cc(NC(=O)C2CCN(c3cc(C)nc4c(-c5ccc(Cl)cc5)c(C)nn34)CC2)c1 | 15%[46.1 µM] | 5% | 2% | 10%[46.1 µM] | · | 10
O=C(CCn1cncn1)NCC1Cc2cc(-c3ccsc3)cc(Cl)c2O1 (configuration not stated) | · | -13% | -3% | · | · | ·
Oc1ccc(C[C@H]2CNC(=S)N2C[C@H]2CCCN2C[C@H](Cc2ccccc2)N2C[C@H](Cc3ccc(O)cc3)N(CC3CCCCCC3)C2=S)cc1 | · | -22% | -14% | · | · | ?
COc1ccccc1C(=O)NC(=O)Nc1ccc(-n2nc(C(F)(F)F)cc2C(F)(F)F)cc1 | -1%[46.1 µM] | -22% | -22% | -9%[46.1 µM] | · | -3
O=C(NCC1Cc2cccc(-c3ccccn3)c2O1)c1cnn2cccnc12 (configuration not stated) | · | -15% | -21% | · | · | ·
COc1cc(/C=C/CN2CCOc3ccc(C(O)c4cccnc4)cc3C2)ccc1O (configuration not stated) | · | -7% | -14% | · | · | ·
CN(C)CCCN(C(=O)c1ccc(C(=O)c2ccccc2)cc1)c1nc2cc3c(cc2s1)OCO3 | 11µM* | ? | ? | 16µM* | 14µM* | ?
Cc1ccnc(Sc2ccc([N+](=O)[O-])cc2[N+](=O)[O-])n1 | ? | · | · | 13µM* | ? | -22
CC(C)CC(COCc1ccc(Cl)cc1)N1CCN(C(=O)c2ccc(Cl)cc2Cl)CCC1=O (configuration not stated) | 15µM* | ? | -8% | ? | ? | 2
COc1ccc(CNC(=O)Nc2cn(CC(C)C)c(=O)c3ccccc23)cc1 | ? | 1% | 10% | · | · | 14
COc1ccc(-c2ccc3oc(-c4ccsc4)cc(=O)c3c2)cc1F | · | 4% | 31% | · | 10% | -11
Cc1cc(N2CCN(C(c3ccccc3)c3ccccc3)CC2)n2ncnc2n1 | -2% | -2% | -15% | 10% | 1% | -97*
COc1ccc(-c2nn3c(=O)cc(CN4CCN(C(=O)Nc5ccc(C)c(Cl)c5)CC4)nc3s2)cc1 | ? | -9% | -12% | · | · | 13
N#Cc1cc2c(nc1SCC(=O)N1CCOCC1)CCCCC2 | ? | -3% | i | -29% | 2% | -77*
COc1ccc(NC(=O)CSc2cn(CC(=O)N3CCOCC3)c3ccccc23)cc1OC | 10%[46.1 µM] | -8% | -13% | · | · | 16
COc1ccc(NC(=O)c2c(NC(=O)COc3ccc(Cl)cc3)sc3c2CCCCC3)cc1 | -19%[46.1 µM] | -18% | -21% | · | · | 30
COc1ccc(C(C)=O)cc1COC(=O)c1ccc(N)c([N+](=O)[O-])c1 | 11% | -13% | i | ? | 11µM* | 18
COc1ccc(C2c3c(ncn(CCCN4CCOCC4)c3=N)Oc3ccc4ccccc4c32)cc1OC (configuration not stated) | · | · | · | · | 22µM* | -12
CCOC(=O)CNC(=O)c1cc2c(=O)n(CC)c3ccccc3c2s1 | 23%[46.1 µM] | -10% | 7% | -3%[46.1 µM] | · | 9
COc1cc(C2NCC(c3ccc(Cl)cc3Cl)c3c2[nH]c2ccccc32)cc(OC)c1OC (configuration not stated) | ? | -20% | -25% | 16µM* | ? | ?
O=C(Cn1c(SCC(=O)Nc2ccc(F)cc2)nc2ccccc21)NCc1ccc(Cl)cc1 | ? | -23% | ? | · | · | -74*
SMILES | Lassa entry inh | Vaccinia Venus | VACV mCherry inh | MARV entry inh | HCV inh | HCMV inh
Cc1ccc(S(=O)(=O)N2CCOCC2)cc1NC(=O)COC(=O)CNC(=O)c1ccc(Cl)cc1Cl | 9% | -12% | i | 24% | 4% | -68*
COCCn1c(SCc2cccc([N+](=O)[O-])c2)nc2ccccc2c1=O | ? | -6% | ? | ? | 11µM* | ?
CC(=O)Nc1ccc(NC(=O)c2ccc(NS(=O)(=O)c3cccc4cccnc34)cc2)cc1 | 5%[46.1 µM] | -11% | -5% | ? | -11% | -22
CS(=O)(=O)c1ccc(Cl)c(NC(=O)C2CCN(S(=O)(=O)c3cccs3)CC2)c1 | · | · | · | · | -23% | -6
Fc1cc(F)cc(NC(=S)Nc2ccccc2N2CCOCC2)c1 | -9%[46.1 µM] | -9% | -19% | ? | -22% | -62*
CCN1C(=O)[C@@H]2[C@@H](c3ccc(-c4ccc(Cl)c(Cl)c4)cc3)N3CCCC[C@@]3(C(=O)OC)[C@@H]2C1=O | · | -23% | i | · | 14% | 2
CCCCNc1ccc(C(CC(N)=O)NC(=O)Cc2cccc3ccccc23)cc1[N+](=O)[O-] (configuration not stated) | · | -15% | -30% | · | 3% | 9
CCCCOc1ccc(Br)cc1/C(C)=N/NC1=NCCN1 | 11µM* | 6.3µM* | · | 10µM* | 3.2µM* | -100*
CC(C)Oc1ccc(CCC(=O)N/N=C/c2ccncc2)cc1 | 1µM* | -9% | -7% | 1%[46.1 µM] | -17% | -6
CCOc1ccc(NC(=O)c2nnn(-c3ccc(F)c(Cl)c3)c2C)cc1 | 10%[46.1 µM] | 0% | -11% | 2%[46.1 µM] | · | -10
CCOc1ccccc1NC(=O)NCc1ccc2c(c1)CCN2C(=O)c1ccccc1 | ? | ? | ? | · | · | -82*
CCc1cnc2c(c1SCC(=O)NCc1ccccc1)c(=O)n(C)c(=O)n2C | -12%[46.1 µM] | -2% | -11% | · | · | 7
O=C(COc1ccccc1)N1CCN(c2ncccn2)CC1 | 15% | -1% | 3% | 14%[46.1 µM] | 20% | -26
CCCSc1nnc(Sc2nnnn2-c2ccccc2)s1 | ? | · | · | ? | ? | -78*
O=C(/C=C/c1cccs1)Nc1ccc(N2CCOCC2)c(S(=O)(=O)Nc2ccccc2Cl)c1 | ? | -16% | -28% | ? | ? | -78*
COC(=O)c1[nH]c2c(c1C)C(=O)CC(c1cc(OC)c(OC)c(OC)c1)C2 (configuration not stated) | · | · | · | · | 10µM* | -74*
Clc1ccc(OCc2nnc(SCCN3CCCCC3)n2Cc2ccco2)cc1 | -21% | · | · | 26µM*! | ? | 0
COc1ccccc1N1CCN(C(=O)c2ccc3nc(-c4ccco4)c(-c4ccco4)nc3c2)CC1 | ? | ? | 11µM* | 21µM* | 11µM*! | -8
Cc1ccc(C(=O)NC2(C(F)(F)F)N=C(c3ccccc3)N(C3CCCCC3)C2=O)cc1 (configuration not stated) | 4%[46.1 µM] | -1% | -9% | -9%[46.1 µM] | · | 15
COC(=O)C1=C(N)Oc2cc(C)n(Cc3ccco3)c(=O)c2C1c1cccc(Cl)c1 (configuration not stated) | -21% | ? | · | ? | 8.9µM* | -22
CC(=O)NC(Cc1ccc(I)cc1)C(=O)NCC(N)C(=O)c1ccccc1 (configuration not stated) | · | -19% | -3% | · | · | ·
CC1C(=O)C(C)(C)C(=O)OC1c1ccccc1 (configuration not stated) | · | · | · | · | 7% | -39
CC(C)c1ccc(N2C(=O)CSC23C(=O)N2CCCc4cccc3c42)cc1 (configuration not stated) | -1% | · | · | 8% | -6% | -111*
